# Active and inactive are the calls of the source.
# How the values were obtained:
# [1] = E. coli DRC41 culture turbidity changes, primary screen, E. coli filamentation inducer project, strain DRC41, OD650, 48 h (AID 1152);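 note: E. coli MC1000 strain DRC41 lacking acrAB efflux pump and sulA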; details: E. coli DRC41 (acrAB sulA), higher = more signal, called active from +8 up or from −8 down
# [2] = small-molecule binders of probe aLefty1, primary screen, biochemical, small-molecule microarray, 635/667 nm fluorescence (AID 1153); details: higher = more signal;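 note: score merges spot fluorescence with signal-to-noise ratio from the scanned slide images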
# [3] = PSAC antagonists in infected red cells, primary screen, cell-based, P. falciparum Indochina, OD700, 1 h (AID 1154); details: P. falciparum Indochina infected RBC osmotic lysis, higher = more signal, called active from +8 up or from −8 down
# [4] = PSAC antagonists in infected red cells, primary screen, cell-based, P. falciparum Indochina, OD700, 2 h (AID 1155);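 note: lysis reports solute entry through the parasite surface anion channel PSAC; channel blockers reduce lysis of infected cells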; details: P. falciparum Indochina infected erythrocytes, osmotic lysis OD700; higher = more signal, called active from +8 up or from −8 down
# [5] = osmotic lysis modulators in infected erythrocytes, primary screen, PSAC antagonist project, cell-based, P. falciparum Indochina, OD700, 3 h (AID 1156); details: higher = more signal, called active from +8 up or from −8 down
# [6] = PSAC antagonists in infected red cells, primary screen, cell-based, P. falciparum Indochina, OD700, 18 h (AID 1157); details: P. falciparum Indochina infected erythrocytes, osmotic lysis OD700, 18 h; higher = more signal, called active from +8 up or from −8 down
# [7] = modulators of S6 phosphorylation in cells, primary screen, cell-based, A549, cytoblot, luminescence, serum-stimulated (AID 1158); details: A549 phospho-S6 cytoblot, 5 h, higher = more signal;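 note: serum-stimulated A549 lung adenocarcinoma cells; signal is phosphorylated S6 detected by cytoblot immunostaining with HRP secondary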
# [8] = biological target: NADPH oxidase 2 (Homo sapiens) (UniProt P04839); experiment: NOX2-dependent H2O2 signal modulators, primary screen, NOX inhibitor project, cell-based, HEK293-NOX2, PMA-stimulated, Amplex Red fluorescence (AID 1159); details: 45 min, higher = more signal, called active from +8 up or from −8 down; note: test concentration not given here
# [9] = biological target: NADPH oxidase 4 (Homo sapiens) (UniProt Q9NPH5); experiment: NOX4-dependent H2O2 signal modulators, primary screen, NOX inhibitor project, cell-based, HEK293-NOX4, tetracycline-induced, Amplex Red fluorescence (AID 1160); details: 45 min, higher = more signal, called active from +8 up or from −8 down
# [10] = biological target: NADPH oxidase 5 (Homo sapiens) (UniProt Q96PH1); experiment: NOX5-dependent H2O2 signal modulators, primary screen, NOX inhibitor project, cell-based, HEK293-NOX5, Amplex Red fluorescence (AID 1161); details: HEK293-NOX5, ionomycin, 45 min, higher = more signal
# Chain of NADPH oxidase 5 (Homo sapiens) (Q96PH1 whole entry, looked up): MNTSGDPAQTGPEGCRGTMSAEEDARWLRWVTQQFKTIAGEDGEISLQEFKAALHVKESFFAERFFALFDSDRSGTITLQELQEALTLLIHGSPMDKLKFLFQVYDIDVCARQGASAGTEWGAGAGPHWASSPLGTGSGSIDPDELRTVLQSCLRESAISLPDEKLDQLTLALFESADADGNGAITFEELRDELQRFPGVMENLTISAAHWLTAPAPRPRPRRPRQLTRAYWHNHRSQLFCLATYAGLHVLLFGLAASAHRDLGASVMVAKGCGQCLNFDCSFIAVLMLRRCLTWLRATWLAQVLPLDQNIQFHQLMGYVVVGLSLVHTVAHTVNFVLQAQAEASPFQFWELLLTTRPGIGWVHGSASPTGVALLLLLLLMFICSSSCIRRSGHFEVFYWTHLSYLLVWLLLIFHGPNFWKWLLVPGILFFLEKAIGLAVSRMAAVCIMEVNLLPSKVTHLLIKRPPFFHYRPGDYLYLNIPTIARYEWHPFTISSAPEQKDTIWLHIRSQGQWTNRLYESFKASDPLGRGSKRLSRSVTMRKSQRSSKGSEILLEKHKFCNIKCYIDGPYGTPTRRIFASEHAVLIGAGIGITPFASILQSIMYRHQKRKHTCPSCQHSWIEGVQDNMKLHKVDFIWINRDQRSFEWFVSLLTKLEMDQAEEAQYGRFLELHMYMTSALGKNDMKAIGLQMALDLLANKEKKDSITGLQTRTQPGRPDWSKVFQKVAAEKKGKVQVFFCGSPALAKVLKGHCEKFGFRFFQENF
# Chain of NADPH oxidase 4 (Homo sapiens) (Q9NPH5 whole entry, looked up): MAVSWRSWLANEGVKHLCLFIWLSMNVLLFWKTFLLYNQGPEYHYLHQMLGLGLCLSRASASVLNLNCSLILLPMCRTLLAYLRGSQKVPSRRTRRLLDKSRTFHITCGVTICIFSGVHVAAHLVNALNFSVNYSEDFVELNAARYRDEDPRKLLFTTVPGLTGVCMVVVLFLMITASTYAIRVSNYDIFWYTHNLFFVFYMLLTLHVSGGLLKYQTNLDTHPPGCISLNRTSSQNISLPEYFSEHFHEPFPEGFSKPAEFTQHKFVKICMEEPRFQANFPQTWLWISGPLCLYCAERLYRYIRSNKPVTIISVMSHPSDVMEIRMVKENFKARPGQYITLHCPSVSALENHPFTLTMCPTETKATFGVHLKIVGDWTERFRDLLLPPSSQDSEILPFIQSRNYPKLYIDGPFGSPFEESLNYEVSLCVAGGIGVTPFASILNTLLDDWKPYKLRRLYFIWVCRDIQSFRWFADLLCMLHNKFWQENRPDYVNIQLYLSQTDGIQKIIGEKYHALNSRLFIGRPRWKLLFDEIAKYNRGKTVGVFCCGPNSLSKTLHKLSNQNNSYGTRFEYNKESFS
# Chain of NADPH oxidase 2 (Homo sapiens) (P04839 whole entry, looked up): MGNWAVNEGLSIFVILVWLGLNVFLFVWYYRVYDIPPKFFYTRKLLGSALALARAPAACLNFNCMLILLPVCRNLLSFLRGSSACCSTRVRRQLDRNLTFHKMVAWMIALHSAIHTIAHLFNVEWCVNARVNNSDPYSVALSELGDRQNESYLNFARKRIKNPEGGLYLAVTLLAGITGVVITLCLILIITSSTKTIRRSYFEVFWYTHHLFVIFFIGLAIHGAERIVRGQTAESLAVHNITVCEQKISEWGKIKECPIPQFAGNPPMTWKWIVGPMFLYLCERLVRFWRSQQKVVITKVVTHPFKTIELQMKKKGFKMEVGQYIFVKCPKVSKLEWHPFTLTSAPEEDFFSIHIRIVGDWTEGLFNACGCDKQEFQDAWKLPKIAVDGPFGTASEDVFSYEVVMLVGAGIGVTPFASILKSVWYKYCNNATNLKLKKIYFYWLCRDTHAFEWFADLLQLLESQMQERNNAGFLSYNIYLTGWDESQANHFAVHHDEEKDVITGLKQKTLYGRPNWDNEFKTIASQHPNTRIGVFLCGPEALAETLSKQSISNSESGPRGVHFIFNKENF
SMILES,z-score [1],composite z-score [2],z-score [3],z-score [4],z-score [5],z-score [6],z-score [7],z-score [8],z-score [9],z-score [10]
CCOC(=O)C[C@H]1[C@H](OC(=O)c2ccc(-c3ccccc3)cc2)[C@@H](NC(=O)CC(C)C)c2cc(OCCCO)ccc2N1C(=O)c1ccccc1,-0.674 (inactive),0.113,1.18 (inactive),0.389 (inactive),-0.0732 (inactive),0.336 (inactive),0.574,0.403 (inactive),-0.742 (inactive),1.74
O=C(NCC(O)CO)[C@@]1(CCS(=O)(=O)c2ccccc2)COC(c2ccc(OCCCO)cc2)=N1 (stereo not given in full),0.457 (inactive),0.467,29.3 (active),22.3 (active),1.7 (inactive),2.91 (inactive),-0.245,0.299 (inactive),1.77 (inactive),1.51
CN1C(=O)C2C=CC(C(O)c3cc(C(F)(F)F)cc(C(F)(F)F)c3)N(NC(=O)OC(C)(C)C)C2C1=O (stereo not given),-1.13 (inactive),0.363,-0.0698 (inactive),0.118 (inactive),-0.548 (inactive),1.2 (inactive),-0.636,-0.694 (inactive),-1.47 (inactive),1.5
CC(C)[C@H]1NC(=O)[C@@]23C(=O)N[C@@H](Cc4ccccc4)C2[C@H](C)[C@@]2(C)O[C@H]2C3/C=C/C/C=C\CNC(=O)[C@H](Cc2ccccc2)NC1=O (stereo not given in full),-0.306 (inactive),0.284,1.48 (inactive),0.491 (inactive),0.137 (inactive),0.476 (inactive),-0.324,0.155 (inactive),1.05 (inactive),1.1
NC(=O)[C@H]1[C@@H]2C(=O)O[C@@H](c3ccccc3)[C@@H](c3ccccc3)N2[C@@H](c2ccc(O)cc2)[C@]12C(=O)Nc1ccc(C#CC3=CCCCC3)cc12,-1.35 (inactive),0.145,3.07 (inactive),1.45 (inactive),0.28 (inactive),1.4 (inactive),-0.425,1.18 (inactive),0.425 (inactive),0.563
O=C1OCCC/C=C\[C@H]2OC34C=CCN(c5ccc6ccccc6c5)C(=O)[C@H]3N(CCCO)C(=O)[C@@H]4C12 (stereo not given in full),-0.52 (inactive),-0.366,3.21 (inactive),0.571 (inactive),-0.276 (inactive),0.187 (inactive),0.688,2.08 (inactive),1.14 (inactive),2.53
COCC1C2CC[C@H]3C(OCc4ccc(OC)cc4)OC[C@]4(C)[C@H]3C2=C(CN4C(=O)OC(C)(C)C)[C@H](C)C1COC (stereo not given in full),-1.23 (inactive),-0.302,3.68 (inactive),-0.556 (inactive),0.308 (inactive),-2.05 (inactive),2.25,-1.53 (inactive),-1.89 (inactive),-2.99
CCOC(=O)C1=C[C@@H](C(C)(C)C)N(S(=O)(=O)c2ccc(C)cc2)[C@H]1c1ccc(C)cc1,-1.92 (inactive),0.121,0.302 (inactive),0.54 (inactive),0.0464 (inactive),-0.0532 (inactive),-0.53,-0.875 (inactive),-0.25 (inactive),0.251
CCN(CC)c1ccc(N2CC=CC34O[C@@H]5/C=C\CCC(C)OC(=O)C5[C@H]3C(=O)N(C(C)CO)[C@@H]4C2=O)cc1 (stereo not given in full),1.23 (inactive),-0.196,0.946 (inactive),-0.227 (inactive),0.987 (inactive),0.304 (inactive),-0.276,0.33 (inactive),-0.619 (inactive),1.69
COC(=O)[C@@]1(Cc2ccccc2)[C@H]2c3cc(C(=O)N(C)C)n(CCn4cc([N+](=O)[O-])nc4C)c3C[C@H]2CN1C(=O)c1ccccc1,-0.566 (inactive),0.0249,-0.25 (inactive),-0.949 (inactive),-0.513 (inactive),-0.956 (inactive),1.18,0.635 (inactive),1.24 (inactive),-1.65
Cc1ccc(C(C)CC(O)C2C=CC3C(=O)N(c4ccccc4)C(=O)C3N2Nc2ccc(C#N)cc2)o1 (stereo not given),0.249 (inactive),0.198,7.4 (inactive),0.478 (inactive),0.45 (inactive),-0.397 (inactive),0.729,-2.43 (inactive),-3.34 (inactive),-2.6
COCC(=C=CC[C@@H](O)c1cccc(OCCO)c1)CCO,0.355 (inactive),0.0091,2.3 (inactive),0.152 (inactive),0.691 (inactive),0.135 (inactive),-0.094,-0.274 (inactive),-0.761 (inactive),-0.334

# Reference: PubChem BioAssay
